Test results published in PubChem BioAssay (NCI).
The panel holds about 83,000 compounds, 20% with a hit somewhere; the sample as a whole holds those more often.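 Single-dose data. Exposure time 48 hours. Values below 10 considered active.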 The source made the active and inactive calls.

The compounds below were run on HL-60(TB) leukemia (assay: NCI-60 one-dose screen, 48 h (100 = growth as untreated, 0 = no growth, -100 = all killed)). Details: 10 µM unless noted.

Compound | growth
CCCCCCCCCCC(CN(CC)CC)C(O)c1ccccc1 (stereo not drawn) | 44.7% (inactive)
CCOC(=O)C(CNc1ccccc1)C(=O)OCC | 101% (inactive)
CC(=O)Nc1cc(C)ccc1C | 100% (inactive)
CNc1nc2ncn(C)c2c(=O)[nH]1 | 91.5% (inactive)
O=C(Nc1ccc(F)cc1)ON=C1CCCCC1 | 86.8% [100 µM] (inactive)
COc1cc2c(cc1-c1c(C)noc1C)ncc1nc(C3CCCC3)n([C@H](C)COC(F)F)c12 | 27.8% (inactive)
CN(C)CC(O)c1ccc(/C=C/c2ccc(Cl)cc2)cc1 (stereo not drawn) | -43.6% (active)
O=S(=O)(c1ccc(NCSc2nc3ccccc3s2)cc1)c1ccc(NCSc2nc3ccccc3s2)cc1 | 72.7% (inactive)
